Source: PubChem
This is a sample that favours compounds with a hit; in the whole collection about 31% have one here.
CYP2C19 inhib: human CYP2C19 inhibition | P33261 | 96,000 compounds, 21% hits | inhibition, % at 5 µM | CYP2C19 Supersomes, luciferin-H EGE luminescence, 30 min;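 active = CYP2C19 inhibition above a set limit at 5 µM in the primary screen, cut at about 50% in these data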;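 note: plate controls were negative control wells for no effect and 2.5 mM tranylcypromine positive control for full effect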
CYP2C9 act: increases human cytochrome P450 2C9 activity; AID 1024; recombinant CYP2C9, luciferin-H conversion, luminescence; stronger effect = higher value; factor 1 = untreated enzyme, 0 = blocked; activation factor at 5 µM; 96,000 compounds, 1.4% hits; P11712;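 active = activation factor of 2 or more for CYP2C9 at a 5 µM dose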;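 note: 0 = sulfaphenazole-blocked wells and 1 = vehicle-only wells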
Target sequence (P11712 whole entry, looked up): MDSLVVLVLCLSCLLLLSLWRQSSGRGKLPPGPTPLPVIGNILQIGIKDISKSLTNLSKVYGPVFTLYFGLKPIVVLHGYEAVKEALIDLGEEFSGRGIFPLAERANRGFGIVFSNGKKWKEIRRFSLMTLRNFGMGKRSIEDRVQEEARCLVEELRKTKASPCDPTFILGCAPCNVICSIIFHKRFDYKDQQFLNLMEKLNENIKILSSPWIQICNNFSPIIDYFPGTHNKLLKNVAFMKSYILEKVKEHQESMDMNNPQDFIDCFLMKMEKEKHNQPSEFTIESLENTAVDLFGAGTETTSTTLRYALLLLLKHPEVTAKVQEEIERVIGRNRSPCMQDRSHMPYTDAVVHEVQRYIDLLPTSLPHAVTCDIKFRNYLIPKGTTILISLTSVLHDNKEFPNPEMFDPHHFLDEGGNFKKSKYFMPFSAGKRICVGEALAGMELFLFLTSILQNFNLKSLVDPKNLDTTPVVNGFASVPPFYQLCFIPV
CYP2C19 activ: activators of human cytochrome P450 2C19. activation factor at 5 µM. P33261. AID 1025. 96,000 tested, under 10 active. recombinant CYP2C19, luciferin-H EGE luminescence; stronger effect = higher value; 0 = fully inhibited enzyme, 1 = untreated enzyme;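 active = activation factor of at least 2 at 5 µM in the primary screen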;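 note: 0 = wells with 2.5 mM tranylcypromine and 1 = vehicle-only wells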
CYP2C9 inh: human CYP2C9 inhibition; P11712; CYP2C9 Supersomes, luciferin-H conversion, luminescence; inhibition, % at 5 µM; 96,000 compounds, 20% hits;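 active = blocking of liver enzyme CYP2C9 beyond about 50% at 5 µM, limit read from the data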
Active calls of the source: *.

SMILES	CYP2C19 inhib	CYP2C9 act	CYP2C19 activ	CYP2C9 inh
Cc1ccc(SC/C(O)=C(\C#N)c2nc3ccccc3s2)cc1	54*	0	0.5	100*
COc1ccc(S(=O)(=O)NCC2CCC(C(=O)NCc3ccco3)CC2)cc1 (stereo not drawn)	-4	0.9	1	11
COc1cccc(-c2nnc(NC(=O)C(C)C)o2)c1	7	0.9	0.9	12
Cn1c(=O)[nH]c(=O)c2c1nc(N1CCN(c3cccc(Cl)c3)CC1)n2CCCc1ccccc1	10	0.8	0.9	16
COc1ccc(-n2c(SCC(=O)NNC(=O)c3ccccc3C)nnc2-c2ccncc2)cc1	17	0.7	0.8	29
COc1cccc(C2/C(=C(\O)c3c(C)nc4c(C)cccn34)C(=O)C(=O)N2CCCN(C)C)c1 (stereo not drawn)	5	1.1	0.9	-6
O=C(CCn1c(=O)sc2ccccc21)Nc1nc2ccccc2s1	18	0.2	0.8	80*
CSc1nc(Cc2ccc(Cl)cc2)nc2ccccc12	-6	1.1	1.1	-6
Cc1ccc(-c2nnc3n2N=C(c2ccccc2)CS3)cc1	-15	1.1	1.2	-5
CC1CCCCN1C(=O)Nc1cccc(Cl)c1 (stereo not drawn)	70*	0.8	0.3	17
CC1CCCCN1CCNC(=O)c1ccc2c(=O)n(CCc3ccccc3)c(=O)[nH]c2c1 (stereo not drawn)	21	1	0.8	1
Cc1ccc(CN(Cc2cccnc2)C(=O)CN2C(=O)COc3ccccc32)o1	95*	0.3	0	67*
CC(=O)Nc1nc(COc2ccccc2)cs1	89*	0.4	0.1	59*
COc1ccc(NC(=O)COC(=O)c2c3c(nc4ccccc24)CCCC3)cc1	15	0.7	0.9	29
O=C(CN1CCN(c2ccccn2)CC1)Nc1ccccc1	56*	0.7	0.4	32
O=C(c1ccccc1)N1CCN(c2ccccc2F)CC1	93*	0.3	0.1	66*
Cc1ccc(S(=O)(=O)N2c3ccccc3NC(=O)C2CC(=O)Nc2ccccc2)cc1 (stereo not drawn)	57*	0.1	0.4	89*
Cn1c(NCc2c[nH]c3ccccc23)nc2ccccc21	69*	0.8	0.3	16
COc1cc(C2NC(C(=O)O)CS2)ccc1OCc1ccccc1C#N (stereo not drawn)	59*	0.7	0.4	27
Cc1nnc(SCCn2c(N3CCCC(C)C3)nc3c2c(=O)n(C)c(=O)n3C)s1 (stereo not drawn)	4	0.8	1	23
Cc1ccc(NC(=O)CS(=O)CC(=O)NCC2CCCO2)cc1 (stereo not drawn)	2	0.9	1	11
Cc1ccc(S(=O)(=O)N2c3ccccc3NC(=O)CC2C)cc1 (stereo not drawn)	3	1	1	4
Cc1nc(C(=O)N(C)C)nn1-c1cc(Cl)cc(Cl)c1	-1	1	1	-1
C=CCOC(=O)C1=C(C)NC(SCC(=O)Nc2ccc(C)c(Cl)c2)=C(C#N)C1c1ccco1 (stereo not drawn)	52*	0.2	0.5	79*
CC(C)(C)c1ccc(OCC(=O)NCc2ccco2)c(Br)c1	46	0.2	0.5	76*
SMILES	CYP2C19 inhib	CYP2C9 act	CYP2C19 activ	CYP2C9 inh
c1ccc(-c2nnc3sc(-c4ccncc4)nn23)cc1	44	0.9	0.6	14
O=C(c1nc(-c2ccccc2)n(-c2ccccc2)n1)N1CCN(S(=O)(=O)c2ccccc2)CC1	12	0.3	0.9	66*
O=C1NC(c2ccc3c(c2)OCO3)Nc2ccccc21 (stereo not drawn)	62*	0.8	0.4	17
COC(=O)c1[nH]c2ccc(Cl)cc2c1NC(=O)CN1CCc2cc(OC)c(OC)cc2C1	87*	0.1	0.1	89*
O=c1[nH]c(SCc2nc3ccccc3n2Cc2ccccc2)nc2ccccc12	3	0.8	1	23
COc1cc2c(cc1NC(=O)CSc1nnc(Cc3cccs3)n1Cc1ccco1)oc1ccccc12	58*	0.2	0.4	84*
O=c1c2c(C(F)(F)F)cc(C(F)(F)F)nc2[nH]n1-c1ccccc1	2	0.2	1	84*
Cc1nc(-c2c(-c3ccc(O)cc3O)noc2C(F)(F)F)cs1	71*	1.1	0.3	-14
Cc1ccnc(NC(=O)CS(=O)(=O)Cc2ccccc2)c1	34	0.9	0.7	8
COc1cccc(C2=NN(C(=O)c3ccccc3)C(O)(C(F)(F)F)C2)c1 (stereo not drawn)	89*	0.1	0.1	92*
O=C(CN1C(=O)c2ccccc2C1=O)NCc1ccncc1	42	0.7	0.6	28
COc1ccc(/C=N/Nc2nc(N3CCCC3)nc(N3CCCC3)n2)cc1O	-17	1.2	1.2	-20
C=CCn1c(SCC(=O)Nc2cc3oc4ccccc4c3cc2OC)nnc1-c1cnccn1	75*	0.1	0.2	95*
C[n+]1cnn2c1SCC1(COC1)C2	0	1	1	4
COc1ccc(-c2nc(CSCC(=O)NC3CCCc4ccccc43)c(C)o2)cc1OC (stereo not drawn)	61*	0.3	0.4	66*
O=C(Nc1ccc(Oc2cccnc2)cc1)c1ccccc1F	93*	0	0.1	97*
N#CCC(=N)N1CCN(c2cccc(Cl)c2)CC1	8	1	0.9	-3
O=C(c1ccc(=O)oc1)N1CCCc2ccccc21	5	0.8	0.9	17
CCn1c(=O)cc(SCC(=O)N2CCCCC2)c2ccccc21	7	1.8	0.9	-78
Cc1nc(CN2CCN(C(=O)c3ccc(Br)cc3)CC2)cs1	14	1.2	0.9	-16
COc1ccccc1-c1nc(C#N)c(N2CCCCCC2)o1	23	1.3	0.8	-25
COc1ccc(-n2c(=S)[nH]c3cc(C(=O)NCc4ccco4)ccc3c2=O)cc1OC	-4	1	1	-4
COc1ccc(NC(=O)COC(=O)[C@@H]2CCCN2C(=O)c2cccs2)cc1	46	0.4	0.5	60*
Fc1ccc(Cn2cnc3ccccc32)cc1	44	0.9	0.6	13
COc1cc(C)nc(N(Cc2ccccc2)S(=O)(=O)c2ccccc2)n1	83*	0.3	0.2	74*
SMILES	CYP2C19 inhib	CYP2C9 act	CYP2C19 activ	CYP2C9 inh
CCN(CCNC(=O)CC1Oc2ccccc2NC1=O)c1ccccc1 (stereo not drawn)	61*	1.6	0.4	-62
O=C(CSc1nnc(-c2cccnc2)n1-c1ccccc1)N1CCN(c2ccc(F)cc2)CC1	92*	0.4	0.1	64*
COc1ccc(CCNC(=O)c2c(O)c3c([nH]c2=O)CCCC3)cc1	19	0.6	0.8	38
CCOC(=O)c1nn(-c2ccc(C)cc2)cc1O	61*	0.7	0.4	31
CCCC1CC(=O)OC1(C)C(=O)CSc1n[nH]c(-c2ccccc2)n1 (stereo not drawn)	34	1	0.7	4
CN=c1scc(C)n1/N=C/c1ccc2c(c1)OCO2	17	0.9	0.8	10
O=C(Nc1ccccc1SCC1CSc2nc3ccccc3c(=O)n21)c1cccc(Cl)c1 (stereo not drawn)	34	0.9	0.7	11
CCOC(=O)CN(C(=O)CCC(=O)Nc1cc(C)on1)C(C(=O)NC1CCCC1)c1cccnc1 (stereo not drawn)	10	0.9	0.9	6
CCC(Oc1cc(Cl)ccc1Cl)C(=O)NN1C(=O)C2C3CCC(C3=C(C)C)C2C1=O (stereo not drawn)	31	1.1	0.7	-9
CCOC(=O)c1cccc(NC(=O)CSc2nc3ccccc3c(=O)n2CC)c1	8	0.5	0.9	51*
O=C(NCc1ccc(Cl)cc1)c1cc(-c2cccs2)on1	51*	0.4	0.5	60*
